Screening results deposited in PubChem BioAssay by several laboratories.
This is a sample that favours compounds with a hit; in the whole collection about 4.7% have one here.
ADAM10 inh – inhibits human ADAM10 | recombinant ADAM10, EDANS/DABCYL FRET peptide cleavage, 3 h | inhibition, % at 7 µM | actives 0.62% (n = 370,000) | AID 720582;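 active = inhibition above a per-campaign cutoff equal to the mean of compounds falling between control-based bounds plus 3 SD, cut at about 20% in these data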;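 note: 0% = DMSO wells while the 100% control is not disclosed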
MPTP inh – permeability transition pore inhibition; actives 1.4% (n = 360,000); isolated mouse mitochondria, Ca2+ swelling absorbance, 30 min; inhibition, % at 10 µM; AID 602449;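 active = inhibition of 50% or more, scaled per plate between neutral and stimulator controls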;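 note: 0% = DMSO wells given calcium and 100% = 1 mM EGTA wells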
KLK7 zymogen act – proKLK7 (human) activation, primary screen; purified proKLK7, EDANS-DABCYL substrate fluorescence; 100% is mature enzyme control, 0% vehicle; actives 0.9% (n = 370,000); P49862; AID 652039; activation, % at 7 µM;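 active = activation above the mean of all tested compounds plus 3 SD, computed per campaign excluding outliers beyond control limits, cut at about 13% in these data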
DSG3 Ab inh – inhibitors of pemphigus antibody binding to human desmoglein-3 | P32926 | DSG3-coupled beads, scFv-anti-DSG3-GFP binding, flow cytometry; active compounds read low | binding (percent of control), % at 10 µM | actives 0.48% (n = 310,000);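 active = binding more than 3 SD below its plate's average and above zero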;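 note: hits lower antibody fragment binding to DSG3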
rCAG binder – r(CAG) repeat RNA binding | actives 1.3% (n = 370,000) | TO-PRO-1 dye displacement fluorescence | inhibition, % at 3 µM | AID 651821;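 active = inhibition above the plate cutoff, the mean of all test compounds on that plate plus 3 SD, cut at about 35% in these data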;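 note: 0% = DMSO alone and 100% = 100 µM mitoxantrone as full dye displacement; higher means more dye released from RNA so lower well fluorescence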
ADAM17 inh – ADAM17 inhibition, QFRET primary screen. inhibition, % at 6.95 µM. P78536. recombinant ADAM17, EDANS/DABCYL FRET peptide cleavage. actives 0.83% (n = 370,000);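 active = inhibition above the mean of compounds lying between control limits plus 3 SD, set per campaign, cut at about 8.5% in these data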;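 note: 0% = DMSO-only wells as the low control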
Target sequence (P78536 215-824 limits assumed): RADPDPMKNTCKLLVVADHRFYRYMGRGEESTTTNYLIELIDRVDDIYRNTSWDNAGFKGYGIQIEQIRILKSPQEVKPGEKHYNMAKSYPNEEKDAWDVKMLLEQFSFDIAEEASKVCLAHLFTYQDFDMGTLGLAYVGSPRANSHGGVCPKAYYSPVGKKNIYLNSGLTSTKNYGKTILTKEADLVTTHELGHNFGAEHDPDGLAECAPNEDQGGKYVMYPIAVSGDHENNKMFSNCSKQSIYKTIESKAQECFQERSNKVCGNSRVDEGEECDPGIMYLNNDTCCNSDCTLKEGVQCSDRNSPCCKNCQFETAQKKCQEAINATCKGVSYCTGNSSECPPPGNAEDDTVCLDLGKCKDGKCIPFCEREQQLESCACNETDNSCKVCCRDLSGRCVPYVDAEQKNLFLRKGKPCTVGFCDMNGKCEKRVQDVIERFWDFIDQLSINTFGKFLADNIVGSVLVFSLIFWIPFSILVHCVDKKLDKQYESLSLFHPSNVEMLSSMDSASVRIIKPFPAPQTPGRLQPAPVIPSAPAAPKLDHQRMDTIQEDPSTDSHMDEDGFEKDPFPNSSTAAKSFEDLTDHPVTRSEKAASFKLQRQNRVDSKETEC
rCAG bind conf – r(CAG) RNA repeat binding, confirmation. shares compounds with rCAG binder. TO-PRO-1 dye displacement fluorescence. inhibition, % at 3 µM. actives 70% (n = 4,300);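 active = inhibition above a per-plate cutoff, the mean inhibition of sample wells plus 3 SD, cut at about 35% in these data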;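 note: loss of TO-PRO-1 fluorescence as compound displaces dye from 1x1 AA loop RNA; 0% = DMSO only wells and 100% = 100 µM mitoxantrone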
dCAG dye counter – DNA CAG dye complex inhibition counter-screen | shares compounds with rCAG binder | d(CAG) DNA oligo TO-PRO-1 dye displacement, fluorescence | inhibition, % at 3 µM | actives 94% (n = 4,300);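 active = inhibition above its plate's cutoff, the mean test-well inhibition plus 3 SD, cut at about 4.8% in these data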;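 note: 0% = DNA dye mix with DMSO and 100% = 100 µM mitoxantrone; hits displace the dye from DNA and so lower well fluorescence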
DNA CAG DR – DNA CAG dye complex inhibition, dose response counter-screen. shares compounds with rCAG binder. DNA CAG/GTC duplex TO-PRO-1 dye displacement fluorescence. IC50, µM. actives 20% (n = 250). AID 686960; in the data active = IC50 below about 10 µM
* hit, by the source's call; i = inactive; ? = inconclusive; / = not tested or not shown; ! = not active in a repeat.

SMILES	ADAM10 inh	MPTP inh	KLK7 zymogen act	DSG3 Ab inh	rCAG binder	ADAM17 inh	rCAG bind conf	dCAG dye counter	others
CCN(CC)N=Nc1ccc(S(=O)(=O)Nc2nc(C)cc(C)n2)cc1	-1	4	0	98	43*!	-3	5	-2
CC(C)(C)c1ccc(CC(=O)N2CCC2(C)C(=O)NS(=O)(=O)c2cccc(F)c2)cc1 (centres undefined)	-9	0	0	/	39*	-1	29	5.4*
CCOc1cc(/C=N/N=C2/NC(=O)C(CC(=O)O)S2)ccc1OCc1ccc(Cl)cc1Cl (centres undefined)	/	0	/	93	/	/	/	/
COc1cccc(/C=C2/SC(=O)N(C)C2=O)c1OCc1ccc(C(=O)O)cc1	-1	0	0	99	12	-4	/	/
CC(C)(C)/C(COc1ccccc1[N+](=O)[O-])=N/O	5	-1	0	114	-2	3	/	/
CCCCN(CC)CCNC(=S)Nc1ccc2nc(N3CCN(C)CC3)cc(C)c2c1	-53	0	3	112	-9	-28	/	/
CC(C)Oc1cccc(-c2n[nH]c(=S)n2N=Cc2cccc([N+](=O)[O-])c2)c1	-2	/	0	/	51*	0	57*	17*
CC(=O)NC1CCCCN(C(C)C)C1=O (centres undefined)	-2	/	0	/	2	-5	/	/
CCOc1ccc(/C=C(\C(=O)O)c2ccc(S(=O)(=O)N3CCCCC3)s2)cc1OC	-47	1	0	93	38*	-11	35*	10*
COc1cccc(/C=C2\SC(=S)N(C(C(=O)O)c3ccccc3)C2=O)c1OC (centres undefined)	-2	3	0	96	63*	-2	63*	25*
COc1cc([N+](=O)[O-])cc(/C=N/NC(=O)C(C)Nc2cccc3ccccc23)c1O (centres undefined)	-30	9	6	102	79*	-7	67*	30*
Cc1cc2c(nc1C)CCCN2S(=O)(=O)c1cccs1	-7	/	0	/	2	-2	/	/
N#Cc1ccc(Cn2ccc3ccc(-c4ccc5ccn(Cc6ccccc6)c5c4)cc32)cc1	-37	/	0	/	20	-10	/	/
O=S(=O)(O)c1cccc2cccc(Nc3ccccc3)c12	-25	2	-1	96	47*	-15	64*	25*
N#C/C(=C(/O)CCl)c1nc(-c2ccccc2)cs1	-7	37	-1	103	42*	4	38*	18*
Cc1ccc(C2=Nn3c(COc4ccc(Cl)cc4)nnc3SC2CC(=O)O)cc1 (centres undefined)	11	0	1	109	47*	-2	42*	11*
CC(=O)Nc1ccc(S(=O)(=O)Nc2nnc(Cc3ccc(Cl)cc3)s2)cc1	0	0	0	105	17	-3	/	/
CCOC(=O)C1Nc2ccc(C(=O)O)cc2C2C=CCC12 (centres undefined)	-5	0	-2	106	61*	-2	23	5.4*
O=C(NC1CCCCCC1)c1ccc(Br)o1	0	-1	0	116	1	-4	/	/
N#Cc1ccsc1NC(=O)CSc1nncs1	-14	-3	0	108	11	2	/	/
C=CCNc1nc(N)c(C(=C(C#N)C#N)c2ccc(Br)cc2)s1	i	2	-35	104	38*	-178	22	10*
C=CCn1c(SCC(=O)Nc2cccc(S(N)(=O)=O)c2)nnc1C1CCCCC1	-16	-1	0	106	2	-4	/	/
Fc1cccc(Cc2c(-c3cccc(Br)c3)nc3ccc(Cl)cn23)c1	-14	1	-3	/	46*	-5	25	5.9*
CCCOc1ccc(-c2csc3ncn(Cc4ccc(C(=O)O)cc4)c(=O)c23)cc1	-7	-2	0	103	51*	-3	40*	11*
CCCCCCSc1nc(O)c(C2OC(=O)c3c2ccc(OC)c3OC)c(=O)n1CC (centres undefined)	-9	2	1	102	39*	-9	36*	8.3*
SMILES	ADAM10 inh	MPTP inh	KLK7 zymogen act	DSG3 Ab inh	rCAG binder	ADAM17 inh	rCAG bind conf	dCAG dye counter	others
CC(C)(C)OC(=O)N1CCc2onc(-c3ccc(Br)cc3)c2C1=O	-12	-1	1	102	-2	-5	/	/
CCn1c(O)c(C=C2N=c3ccccc3=N2)sc1=S	-2	0	0	99	6	-4	/	/
O=C(NCCC1CCCCN1S(=O)(=O)c1cccs1)C(=O)Nc1ccc(F)cc1 (centres undefined)	0	0	0	106	-2	1	/	/
CCCc1cc(=O)oc2cc(C)cc(OCC(=O)N[C@@H](CSCc3ccccc3)C(=O)O)c12	-480	-1	8	97	62*	-118	50*	13*
O=C(O)c1ccc(N/N=C/c2cn(Cc3ccc(F)cc3)c3ccccc23)cc1	-6	7	-3	99	81*	-5	75*	35*
NC(CCc1ccccc1)c1csc(NC(=O)Nc2cccc(Cl)c2)n1 (centres undefined)	2	3	0	/	47*	3	40*	9.8*
CNc1ccccc1C(C)(C)c1cn(-c2ccc([N+](=O)[O-])cc2)nn1	3	-1	0	114	-4	-1	/	/
CCCCn1c(N)c(N(CCOC)C(=O)c2c(-c3ccccc3)noc2C)c(=O)[nH]c1=O	-12	-1	0	102	-4	-3	/	/
CCOC(=O)COc1ccc2c3c(c(=O)oc2c1)CCCC3	-111	0	3	96	-1	-43	/	/
NS(=O)(=O)c1ccc(NCc2ccccc2OCc2ccc(F)cc2)cc1	10	1	0	?	7	4	/	/
COC(=O)c1ccc(CSc2nc3c(cnn3-c3ccccc3)c(=O)[nH]2)o1	0	1	-1	83	38*	-7	36*	8.0*
O=C(Nc1cccc(Cl)c1)OCCN1CCCC12CCC(c1ccccc1)CC2 (centres undefined)	2	/	/	/	/	1	/	/
CCNC(=O)N(C)c1nncnc1C(=O)NC	-1	-2	0	78	2	-5	/	/
